Active and inactive are the calls of the source. How the source made its calls: active means hit-call score of the fitted dose curve at least 0.9, where 1 is the maximum; inactive means score below 0.9.

Read-out in one test: not listed separately
The experiment in a line: BSK_KF3CT_SRB: Viability Assessment in the BioMAP Diversity Plus: KF3CT Assay (AID 2283069).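 Further: total protein by sulforhodamine B staining as a cytotoxicity measure; read 24 h after compound addition.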 The settings on record: primary human keratinocytes with fibroblasts. The method, boiled down:
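Cytotoxicity was gauged by SRB staining (0.1% SRB, 10% TCA fixation, 560 nm) of parallel cultures at 24 h. The cells were primary human skin keratinocytes co-cultured with fibroblasts, and activity was fitted in both directions against DMSO.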
Consider `CCCCCCCCCCCCc1cccc(S(=O)(=O)O)c1`, for which the AC50 is 26.5 µM (active).

As for `CC(C)N(C(=O)CCl)c1ccccc1`, the half-maximal activity concentration (AC50) is 27.1 µM (active).

As to `CN(C)C(=S)S`, the outcome was inactive.

On to `Oc1c(Br)cc(Br)cc1Br`, for which the outcome was inactive.

Take `C[C@]12CC[C@@H](O)C[C@@H]1CC[C@@H]1[C@@H]2CC[C@]2(C)C(=O)CC[C@@H]12`: the outcome was inactive.

For the molecule `O=C(O)COc1cc(Cl)c(Cl)cc1Cl`, the outcome was inactive.

As to `Cc1ccc(OP(=O)(Oc2ccc(C)cc2C)Oc2ccc(C)cc2C)c(C)c1`, the outcome was inactive.

For the molecule `C=CC(Cl)CCl` (stereo unspecified), the result was inactive.

On to `[Cl][Sn]([c]1ccccc1)([c]1ccccc1)[c]1ccccc1`, for which the AC50 was 0.183 µM (active).

Consider `COc1ccccc1N`, for which the result was inactive.

Consider `Cc1cccc(OP(=O)(Oc2cccc(C)c2)Oc2cccc(C)c2)c1`, for which the result was inactive.

In the case of `N#Cc1cccnc1`, the result was inactive.

For the molecule `OC(Cc1ccccc1Cl)(Cn1[nH]cnc1=S)C1(Cl)CC1` (stereo unspecified), the result was inactive.

`CC1(C)[C@H](C(=O)O[C@H](C#N)c2cccc(Oc3ccccc3)c2)[C@@H]1/C=C(\Cl)C(F)(F)F`: the result was inactive.

With `CCCCCCCCCCCCN(C)C`, the outcome was inactive.

Take `OCCCCO`: the result was inactive.

Consider `Nc1ccc(N)cc1`, for which the outcome was inactive.

On to `COCC(=O)N(c1c(C)cccc1C)[C@H](C)C(=O)OC`, for which the outcome was inactive.

`CCOP(=S)(OCC)OP(=S)(OCC)OCC`: the outcome was inactive.

`Clc1cccc(Cl)c1`: the result was inactive.

Turning to `OC(Cc1ccccc1Cl)(Cn1cncn1)C1(Cl)CC1` (stereo unspecified), the result was inactive.

In the case of `Clc1cccc(Cl)c1Cl`, the result was inactive.

`NC(=O)CCl`: the outcome was inactive.

For the molecule `O=C(N[C@H]1CN2CCC1CC2)c1ccc2c(c1)OCCO2`, the result was inactive.

As to `c1ccc(-c2cccc(-c3ccccc3)c2)cc1`, the outcome was inactive.

Turning to `Cc1c([N+](=O)[O-])c(C)c([N+](=O)[O-])c(C(C)(C)C)c1[N+](=O)[O-]`, the result was inactive.

Consider `CCCCN(CCCC)C(=S)[S-].CCCCN(CCCC)C(=S)[S-].[Ni+2]`, for which the outcome was inactive.

For the molecule `O=C(CCl)NCO`, the outcome was inactive.

Consider `Cc1cc(Cl)ccc1N`, for which the result was inactive.

Take `Oc1cc(Cl)c(Cl)cc1Cl`: the result was inactive.

In the case of `CCOC(=O)CCN(SN(C)C(=O)Oc1cccc2c1OC(C)(C)C2)C(C)C`, the result was inactive.

`CCCCOC(=O)COC(=O)c1ccccc1C(=O)OCCCC`: the outcome was inactive.

In the case of `N#CCCC(Br)(C#N)CBr` (stereo unspecified), the concentration at half-maximal activity (AC50) was 20 µM (active).

Read-out in a further test: Interleukin-1 alpha (IL1a), IL1A (gene 3552)
Description: BSK_KF3CT_IL1a: BioMAP Diversity Plus: KF3CT Assay for Interleukin-1 alpha (IL1a) Biomarker Activity (AID 2283070). The settings on record: primary human keratinocytes with fibroblasts; actives raise or lower the signal. The method, boiled down: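 IL-1a was detected by ELISA 24 h after chemical treatment of a co-culture of human skin keratinocytes and foreskin fibroblasts. Gain or loss of signal was fitted against the DMSO baseline.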
For the molecule `CCCCCCCCCCCCc1cccc(S(=O)(=O)O)c1`, the AC50 is 33.3 µM (active).

As to `CC(C)N(C(=O)CCl)c1ccccc1`, the result was inactive.

Consider `CN(C)C(=S)S`, for which the result was inactive.

`Oc1c(Br)cc(Br)cc1Br`: the outcome was inactive.

Turning to `C[C@]12CC[C@@H](O)C[C@@H]1CC[C@@H]1[C@@H]2CC[C@]2(C)C(=O)CC[C@@H]12`, the outcome was inactive.

For `O=C(O)COc1cc(Cl)c(Cl)cc1Cl`, the result was inactive.

As to `Cc1ccc(OP(=O)(Oc2ccc(C)cc2C)Oc2ccc(C)cc2C)c(C)c1`, the result was inactive.

With `C=CC(Cl)CCl` (stereo unspecified), the half-maximal activity concentration (AC50) was 0.0797 µM (active).

Turning to `[Cl][Sn]([c]1ccccc1)([c]1ccccc1)[c]1ccccc1`, the AC50 is 0.127 µM (active).

In the case of `COc1ccccc1N`, the outcome was inactive.

For `Cc1cccc(OP(=O)(Oc2cccc(C)c2)Oc2cccc(C)c2)c1`, the result was inactive.

As to `N#Cc1cccnc1`, the result was inactive.

For `OC(Cc1ccccc1Cl)(Cn1[nH]cnc1=S)C1(Cl)CC1` (stereo unspecified), the result was inactive.

For the molecule `CC1(C)[C@H](C(=O)O[C@H](C#N)c2cccc(Oc3ccccc3)c2)[C@@H]1/C=C(\Cl)C(F)(F)F`, the result was inactive.

As for `CCCCCCCCCCCCN(C)C`, the outcome was inactive.

As to `OCCCCO`, the result was inactive.

Consider `Nc1ccc(N)cc1`, for which the outcome was inactive.

As for `COCC(=O)N(c1c(C)cccc1C)[C@H](C)C(=O)OC`, the result was inactive.

Turning to `CCOP(=S)(OCC)OP(=S)(OCC)OCC`, the result was inactive.

Consider `Clc1cccc(Cl)c1`, for which the result was inactive.

With `OC(Cc1ccccc1Cl)(Cn1cncn1)C1(Cl)CC1` (stereo unspecified), the result was inactive.

Consider `Clc1cccc(Cl)c1Cl`, for which the outcome was inactive.

Consider `NC(=O)CCl`, for which the outcome was inactive.

Consider `O=C(N[C@H]1CN2CCC1CC2)c1ccc2c(c1)OCCO2`, for which the outcome was inactive.

In the case of `c1ccc(-c2cccc(-c3ccccc3)c2)cc1`, the AC50 is 7.05 µM (active).

Regarding `Cc1c([N+](=O)[O-])c(C)c([N+](=O)[O-])c(C(C)(C)C)c1[N+](=O)[O-]`, the result was inactive.

On to `CCCCN(CCCC)C(=S)[S-].CCCCN(CCCC)C(=S)[S-].[Ni+2]`, for which the outcome was inactive.

As to `O=C(CCl)NCO`, the result was inactive.

Take `Cc1cc(Cl)ccc1N`: the outcome was inactive.

Consider `Oc1cc(Cl)c(Cl)cc1Cl`, for which the outcome was inactive.

With `CCOC(=O)CCN(SN(C)C(=O)Oc1cccc2c1OC(C)(C)C2)C(C)C`, the outcome was inactive.

In the case of `CCCCOC(=O)COC(=O)c1ccccc1C(=O)OCCCC`, the outcome was inactive.

Turning to `N#CCCC(Br)(C#N)CBr` (stereo unspecified), the half-maximal activity concentration (AC50) is 14.4 µM (active).

The term AC50 denotes the concentration at which the activity in the assay is half-maximal.
